Structures are written as SMILES. About 590 (28%) of roughly 2,100 compounds were called active. Inconclusive results (about 42%) are left out. Some of the results follow. Unmarked numbers belong to inactive results. The call rests on the fitted dose curve; in most records, active means well fitted inhibition curve with a large enough effect; inconclusive means small, poorly fitted or top-dose-only effect; inactive means flat fitted curve, though single readings scatter.
Potency means the concentration at half of the fitted maximal effect.

Sequence of DNA dC->dU-editing enzyme APOBEC-3F (Homo sapiens) (Q8IUX4 whole entry, looked up): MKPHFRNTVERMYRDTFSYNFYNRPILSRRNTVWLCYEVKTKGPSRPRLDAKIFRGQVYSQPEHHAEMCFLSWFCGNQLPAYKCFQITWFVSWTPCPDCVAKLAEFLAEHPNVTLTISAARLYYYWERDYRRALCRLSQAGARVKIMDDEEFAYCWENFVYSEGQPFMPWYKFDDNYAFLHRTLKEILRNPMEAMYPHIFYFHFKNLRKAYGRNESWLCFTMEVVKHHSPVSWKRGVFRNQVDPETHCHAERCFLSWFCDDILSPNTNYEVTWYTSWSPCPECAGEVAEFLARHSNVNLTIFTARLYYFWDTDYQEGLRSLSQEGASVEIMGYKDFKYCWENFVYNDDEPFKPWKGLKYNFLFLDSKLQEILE

The target in the assay is DNA dC->dU-editing enzyme APOBEC-3F (Homo sapiens) (UniProt Q8IUX4). Nature of the assay: qHTS for inhibitors of Vif-A3F interactions: Cherry picks. Further: nearly all actives have a fitted effect of over 70% in size.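 On max response: % of control where 0% means no effect; active compounds raise eYFP fluorescence by blocking Vif-driven A3F loss.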 Particulars: HeLa A3F-eYFP + Vif (tagged APOBEC3F with the HIV-1 protein that degrades it), eYFP fluorescence, 24 h. The procedure, abridged:
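HeLa cells stably expressing A3F-eYFP plus Vif, cultured overnight, then exposed to compounds at several concentrations for 24 h at 37 deg C. Reduced Vif-driven degradation read as rising eYFP fluorescence (488 nm ex/500-530 nm em) by laser-scanning cytometry; MG132 as positive control.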
A general note: In qHTS, concentration-response curves come from the screen itself.
Take `CCOC(=O)c1ccc(NC(=S)NC(=O)C2CCCC2)cc1`: the max response was -3.01%. As to `Cc1c(N/N=C(\C#N)C(=O)c2ccc(Cl)cc2)c(=O)n(-c2ccccc2)n1C`, the max response is -12.8%. For `COc1ccc(OC)c(NC(=O)c2sc3nc(Cc4ccccc4)cc(C(F)(F)F)c3c2N)c1`, the Potency was 8.2 µM (active).

Take `CN(C)c1ccc(/C=C/c2ccnc3ccccc23)cc1`: the Potency is 13 µM (active). `CC[n+]1c(/C=C/Nc2ccccc2)oc2ccc(OC)cc21`: the Potency was 20.6 µM (active). On the same count and under the same terms, then `C=CCN1C(=O)/C(=C2/Sc3ccc(OC)cc3N2C)SC1=Nc1cccc(O)c1`, with 20.6 µM (active). As for `Cc1ccc(/C=C/c2ccc(N(C)C)cc2)[n+](C)c1`, the Potency was 8.86 µM (active). For the compound `Cc1ccccc1NC(=O)c1sc2nc3c(c(-c4ccco4)c2c1N)CCC3`, the max response is -22.7%. Still for that read-out and setting: then `CCCCn1c(N)c(N(Cc2ccccc2OC)C(=O)c2ccc([N+](=O)[O-])s2)c(=O)[nH]c1=O`, with -9.57%; and `CCCOc1cc(N(CC)CC)ccc1/C=C(/C#N)c1nc2ccc(C)cc2[nH]1`, with 0.514%; and `Cc1cc(C)nc(Nc2n[nH]c(COc3cccc4ccccc34)n2)n1`, with -15.5%. `CN(C)c1ccc(Nc2nc3ccccc3n3nnnc23)cc1`: the max response is -2.05%. In the case of `COc1ccccc1OCC(=O)NNC(=O)Nc1ccc(Cl)cc1`, the Potency was 14 µM (active). As to `CCN(CC)c1ccc2cc(-c3nc(-c4cc(OC)c(OC)c(OC)c4)no3)c(=O)oc2c1`, the Potency was 0.366 µM (active). Turning to `CC(=O)c1cc(NC(=O)c2ccc(Cl)cc2)c(=O)oc1/C=C/N(C)C`, the Potency was 6.27 µM (active). `CCCN1CCc2c(sc(NC(=O)c3ccc(S(=O)(=O)N(C)c4ccccc4)cc3)c2C(=O)NC)C1`: the Potency is 23.1 µM (active). Turning to `CCn1c(O)c(/C=N/N=C/c2ccc(OC)cc2)c2cc(C3=NNC(=O)CC3)ccc21`, the Potency is 6.51 µM (active).

With `Cc1cc(/C=C/c2ccnc3ccccc23)ccc1N(C)C`, the Potency is 8.2 µM (active). With `Cc1ccc(NC(=O)C(=Cc2ccc(C(=O)O)cc2)C(=O)Nc2ccc(C)cc2C)c(C)c1`, the Potency was 5.59 µM (active).

In the case of `CN(C)C(=O)c1cccc(-c2cnc3c(NC=O)cc(-c4ccccc4F)cn23)c1`, the max response was -4.66%. Regarding `CCOc1ccccc1OCC(=O)N/N=C(\C)Cc1ccc(OC)cc1`, the max response is -18.5%. With `CCS(=O)(=O)c1nn2c(N)c(/C=C3/C=CC(=O)C(OC)=C3)c(=O)nc2s1`, the max response is 11%. As to `Cc1cc(/C=C2\SC(=S)N(Cc3ccco3)C2=O)c(C)n1-c1ccccc1`, the Potency is 18.4 µM (active). The same measure, in the same setting: then `Cc1ccc2nc(/C(C#N)=C/c3ccc(-c4ccc(F)cc4F)o3)[nH]c2c1`, with 4.11 µM (active). `Cc1sc2ncn(CC(=O)NCc3ccccc3)c(=O)c2c1C`: the max response is -23.3%. For `CN(C)c1ccc(/C=C/C=C/c2ccnc3ccccc23)cc1`, the Potency was 2.59 µM (active). Same read-out and setting: then `COc1cccc(/C(O)=C/c2nc3ccc(C(=O)NCCc4cccc(C)c4)cc3[nH]c2=O)c1`, with 11.6 µM (active); and `CCOC(=O)c1ccc(/C=C2/C=C(c3ccccc3)N(c3ccc(Cl)c(C(=O)O)c3)C2=O)cc1`, with 20.6 µM (active).

Regarding `O=C(Nc1ccc(Cl)cc1)Nc1ccon1`, the max response was -9.41%. Still for that read-out and setting: then `CC1(C)Cc2c(sc3ncnc(NNC(=S)NCc4ccccc4)c23)CO1`, with -20.8%. On to `CCOc1cc(/C=C2\N=C(SC(C)C(N)=O)N(c3ccc(OC(F)F)cc3)C2=O)ccc1O` (stereo not drawn), for which the Potency was 15.8 µM (active). Still for that read-out and setting: then `CCOC(=O)/C=c1/s/c(=C/c2ccc3cc(OC)ccc3c2)c(=O)n1CC(=O)NCC1CCCO1` (stereo not drawn), with 18.4 µM (active). Consider `CN(C)c1ccc(/C=C/c2ccnc3ccccc23)cc1N`, for which the max response is -19.7%. Still for that read-out and setting: then `Cc1ccc(/C=N/NC(=O)c2nc3nc(C)cc(C)n3n2)cc1`, with 1.02%; and `CCCC(=O)NC(c1ccc(OC)cc1)c1c(O)ccc2ccccc12` (stereo not drawn), with -21%. `N#CC(C#N)=C1C=C2C=C(N3CCOCC3)CCC2CC1` (stereo not drawn): the max response is 0.0461%. Take `C/C(=N\NC(=O)C(C)n1nc(C)c([N+](=O)[O-])c1C)c1ccccc1O` (stereo not drawn): the max response was 0.94%. The same measure, in the same setting: then `O=C(OC12CC3CC(CC(C3)C1)C2)c1ccc(NCc2cc(O)ccc2O)cc1`, with -13.8%. Consider `O=[N+]([O-])c1ccccc1C1Nc2cccc3cccc(c23)N1`, for which the max response is 1.22%. Same read-out and setting: then `O=C(Cc1cc2ccccc2o1)NCc1ccc(F)cc1`, with -14%; and `CCc1ccc(C(=O)NC(=S)Nc2ccc(N3CCOCC3)cc2)cc1`, with -0.0784%. Take `CC(/C=C/c1ccc(N(C)C)cc1)=N\N=C(/N)SC1CC(=O)N(c2ccc(C(=O)O)cc2)C1=O` (stereo not drawn): the max response was -20.3%. For `O=C(N=c1ccn(-c2nc3ccccc3nc2NS(=O)(=O)c2ccccc2)cc1)c1cccs1`, the max response is -18.4%.

`Cc1ccc2[nH]c3c(c2c1)CCCC3NC(=O)CCl` (stereo not drawn): the max response is -15.6%. `CC1=CC(C)(C)NC(=S)N1c1ccc2ccccc2c1`: the max response was 1.72%. Regarding `O=C(O)c1ccccc1N/N=C/c1c(Sc2nnnn2-c2ccccc2)nc2ccccn2c1=O`, the Potency was 9.94 µM (active). The same measure, in the same setting: then `Nc1c(C(=O)Nc2nccs2)sc2nc(-c3cccs3)cc(C(F)(F)F)c12`, with 8.86 µM (active). On to `COCCN1C(=O)/C(=C/c2ccc(N3CCCC3)cc2C)SC1=S`, for which the Potency is 2.59 µM (active). With `COc1ccccc1-c1c(C#N)c(N)nc2c1CCc1ccccc1-2`, the max response was -14.7%.

Regarding `Fc1cccc(F)c1/C=N/NC(=S)Nc1cccnc1`, the max response was -0.429%. For the compound `O=C(NC1C/C(=N/O)c2cc3c(cc21)OCO3)C(F)(F)F` (stereo not drawn), the max response was 0.0424%. In the case of `COc1cc(/C=C2/SC(=S)N(CCC(=O)Nc3ccccc3)C2=O)cc(OC)c1OC`, the Potency was 18.4 µM (active). Same read-out and setting: then `Cn1cccc1/C=C1\SC(=Nc2cccc(O)c2)NC1=O`, with 15.8 µM (active).

For the compound `COc1cccc(C2=CC(c3cccs3)n3nnnc3N2)c1` (stereo not drawn), the Potency was 6.27 µM (active). In the case of `Cc1cc(OCC(=O)Nc2nnc(C3CC3)s2)ccc1Cl`, the max response was 2.35%. Take `Cc1ccc(C)c2nc3sc(C(=O)N4CCOCC4)c(N)c3cc12`: the Potency was 12.5 µM (active). The same measure, in the same setting: then `CCN(CC)c1ccc2cc(-c3nc(-c4cccs4)no3)c(=O)oc2c1`, with 2.06 µM (active). The same measure, in the same setting: then `Cc1ccc(-c2csc(NC3OC(=O)c4ccccc43)n2)cc1` (stereo not drawn), with 14 µM (active); and `Cc1ccnc(N/C=C(\C#N)c2nc(-c3cccc(Br)c3)cs2)c1`, with 11.2 µM (active). In the case of `COc1ccc(C(=O)c2cc([N+](=O)[O-])ccc2N2CCCC2)cc1`, the max response is -19.8%. Consider `COc1ccc(NC(=O)c2cccc3ccccc23)cc1`, for which the max response is -30%.

As to `COc1ccc2oc(-c3ccccc3[N+](=O)[O-])cc(=O)c2c1`, the max response is -28%. As to `CSc1cccc(NC(=O)c2cc3c(COC(C)=O)cnc(C)c3oc2=O)c1`, the max response was -5.04%. As for `Cc1nnc(NC(=O)c2sc3nc(-c4cccs4)cc(C(F)(F)F)c3c2N)s1`, the Potency was 7.31 µM (active). For `O=c1c2ccccc2sc2ccc(NCCCN3CCOCC3)cc12`, the Potency is 20.6 µM (active).

For the compound `Cc1ccc(N2C(=O)[C@@H]3[C@H](C2=O)[C@H]2C=C(C(=O)c4ccccc4)C=CN2[C@@H]3C(=O)c2ccc(Cl)cc2)cc1`, the max response is -5.61%. Take `CN(C)c1ccc(/C=C/c2ccnc3ccc(-c4ccccc4)cc23)cc1`: the Potency is 2.31 µM (active). For `COC(=O)c1c(-c2cccnc2)csc1NC(=O)c1ccc2c(c1)OCO2`, the max response was -11.9%.

`CCOC(=O)c1sc(NC(=S)NC(=O)c2ccco2)nc1C`: the max response was 0.261%. On the same count and under the same terms, then `COC(=O)c1sc(-c2cccs2)cc1NC(=O)/C=C/C(=O)O`, with -22.3%. Regarding `N#CCSc1ccccc1NC(=O)CN1C(=O)C2CC=CCC2C1=O` (stereo not drawn), the Potency is 14 µM (active).

For the compound `S=C(NCCSCc1ccc(Cl)cc1)Nc1ccccc1`, the max response was -0.773%.

For `CCOC(=O)c1ccc(NC(=S)Nc2cccc(C)n2)cc1`, the max response was -6.7%. For `CCCN1C(=O)C(Cc2nc3ccccc3c(=O)n2CC)c2cc(Br)ccc21` (stereo not drawn), the max response was -0.982%. As to `CN(C)c1ccc(/C=C/c2ccnc3ccccc23)c(N)c1`, the Potency was 7.31 µM (active). Take `COC(=O)c1ccccc1NC(=O)C1CC(=O)N(c2ccc(OC)cc2)C1` (stereo not drawn): the max response was -29%. The same measure, in the same setting: then `CCCn1c(C2CCCN2c2nc(-c3cccc(Br)c3)cs2)nc2ccccc21` (stereo not drawn), with 2.76%; and `COc1cc(/C=C2\SC(=S)N(NC(=O)c3ccc(O)c(OC)c3)C2=O)ccc1O`, with -7.15%; and `Cc1ccc(CNC(=O)Cn2cc(C(=O)c3ccc(Cl)cc3)c(=O)c3ccc(C)nc32)cc1`, with -28.8%.

As to `Clc1ccsc1-c1csc(-c2cccnc2)n1`, the max response was -27.5%. The same measure, in the same setting: then `NC(=S)N/N=C/c1ccccc1OC(=O)/C=C/c1ccccc1`, with -3.11%. On to `CCCCCCN1C[C@H](O)[C@@H](n2cc(COC(=O)c3ccccc3)nn2)C[C@@H]1c1ccc(C)cc1`, for which the max response was -0.173%.

As to `O=C1N/C(=N\N=C\c2ccco2)SC1Cc1ccccc1[N+](=O)[O-]` (stereo not drawn), the max response was -0.95%. Consider `O=C(Nc1cc(F)cc(F)c1)c1ccc(NCCc2ccccc2)c([N+](=O)[O-])c1`, for which the Potency is 20.6 µM (active).

In the case of `O=C(NC(=S)N1CCN(c2ccccn2)CC1)c1ccccc1`, the max response was 0.282%.

Regarding `O=S(=O)(Nc1nc2ccccc2nc1N1CCc2ccccc2C1)c1ccc(Br)cc1`, the max response was -17%.

Turning to `COc1ccc2c(c1)N(C)/C(=C/c1cccc[n+]1C)S2`, the Potency is 7.04 µM (active). On to `Fc1ccc(CNc2nc3ccccc3n3nnnc23)cc1`, for which the Potency was 23.1 µM (active). On to `Cc1cc(C)c2nccc(/C=C/c3ccc(N(C)C)cc3)c2c1`, for which the Potency is 10.3 µM (active). In the case of `Cc1cc(C)n(S(=O)(=O)/C=C/c2ccccc2)n1`, the max response is -7.92%. `CC[n+]1cc(C)ccc1/C=C/c1ccc(N(C)C)cc1`: the Potency is 8.86 µM (active). As to `CN(C)c1ccc(/C=C/c2ccnc3cc(Cl)ccc23)cc1`, the Potency is 2.91 µM (active). Same read-out and setting: then `CCOC(=O)C1C(=O)C=C(/C=C/c2ccc(N(C)C)cc2)CC1c1ccccc1` (stereo not drawn), with 10.3 µM (active).

The values above are taken from PubChem BioAssay AID651814 (National Center for Advancing Translational Sciences (NCATS), 2012).
